# Columns and labels:
# Test in all cases: DAPPL (digital affinity profiling via proximity ligation, sequencing); 10 mM Tris-HCl pH 7.5, 50 mM NaCl, 1 mM DTT, 4% glycerol, room temperature, 30 min; GST-TFs on glutathione beads, 16-mer random dsDNA library, 0.1% formaldehyde crosslink after washing; high values mean tight binding
# FLI1 = target: T1, FLI1 (Homo sapiens, UniProt Q01543 1-452); details: protein: recombinant; tags: N-terminal GST; dsDNA, one strand shown
# T1 sequence: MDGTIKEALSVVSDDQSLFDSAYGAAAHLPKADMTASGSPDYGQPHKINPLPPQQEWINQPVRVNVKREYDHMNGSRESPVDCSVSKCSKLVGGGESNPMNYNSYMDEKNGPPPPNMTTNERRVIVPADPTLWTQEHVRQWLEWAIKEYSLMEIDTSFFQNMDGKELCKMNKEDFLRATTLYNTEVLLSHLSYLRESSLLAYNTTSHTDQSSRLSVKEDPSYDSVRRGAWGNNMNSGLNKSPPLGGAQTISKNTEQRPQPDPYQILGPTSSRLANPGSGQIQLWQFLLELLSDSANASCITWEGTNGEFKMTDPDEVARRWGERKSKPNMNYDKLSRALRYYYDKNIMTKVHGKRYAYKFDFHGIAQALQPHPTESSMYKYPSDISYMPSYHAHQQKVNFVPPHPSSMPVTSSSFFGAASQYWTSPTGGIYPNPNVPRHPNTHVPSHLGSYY
# Method in brief: (§1)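 After expression in yeast as GST fusions, human transcription factors were bound to glutathione beads, DNA-barcoded and mixed with a tag-only sample. The pools were incubated with 200 nmole of a 16-mer random double-stranded DNA library in Tris/NaCl/DTT/glycerol buffer (30 min, room temperature), washed and crosslinked with 0.1% formaldehyde. Proximity ligation with BsaI/T4 ligase ran for 1 h at 37 °C, before PCR amplification and sequencing on an Illumina NextSeq500. Binding signal is a hexamer's read frequency for a factor divided by its frequency for the tag-only sample.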
# ELK1 = target: T2, ELK1 (Homo sapiens, UniProt P19419 1-428); details: protein: recombinant; tags: N-terminal GST; dsDNA, one strand shown
# T2 sequence: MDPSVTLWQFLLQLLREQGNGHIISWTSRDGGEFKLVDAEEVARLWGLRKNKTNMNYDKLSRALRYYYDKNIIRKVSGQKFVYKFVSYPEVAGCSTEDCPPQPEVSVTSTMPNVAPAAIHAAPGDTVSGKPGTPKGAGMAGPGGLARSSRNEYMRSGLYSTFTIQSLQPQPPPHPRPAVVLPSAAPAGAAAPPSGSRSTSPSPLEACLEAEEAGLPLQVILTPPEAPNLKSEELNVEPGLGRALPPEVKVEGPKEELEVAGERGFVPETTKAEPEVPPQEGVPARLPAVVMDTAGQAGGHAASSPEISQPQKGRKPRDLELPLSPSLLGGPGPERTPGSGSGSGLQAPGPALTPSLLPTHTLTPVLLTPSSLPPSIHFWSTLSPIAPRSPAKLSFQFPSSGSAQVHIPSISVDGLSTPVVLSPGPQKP
# Method in brief: as §1
# GABPA = target: T3, GABPA (Homo sapiens, UniProt Q06546 1-454); details: protein: recombinant; tags: N-terminal GST; dsDNA, one strand shown
# T3 sequence: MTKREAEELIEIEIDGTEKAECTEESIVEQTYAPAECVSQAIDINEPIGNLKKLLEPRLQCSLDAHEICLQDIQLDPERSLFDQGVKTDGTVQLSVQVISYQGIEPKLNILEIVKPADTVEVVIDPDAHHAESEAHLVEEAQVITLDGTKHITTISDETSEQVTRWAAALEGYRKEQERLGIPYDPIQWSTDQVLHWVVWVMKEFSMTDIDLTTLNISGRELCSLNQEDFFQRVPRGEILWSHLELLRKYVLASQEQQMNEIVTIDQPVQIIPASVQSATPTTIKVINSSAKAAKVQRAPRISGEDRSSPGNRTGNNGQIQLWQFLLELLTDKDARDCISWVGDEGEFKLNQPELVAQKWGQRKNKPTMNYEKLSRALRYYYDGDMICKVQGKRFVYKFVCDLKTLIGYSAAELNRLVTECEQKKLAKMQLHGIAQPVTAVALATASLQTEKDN
# Method in brief: as §1
# ERG = target: T4, ERG (Homo sapiens, UniProt P11308 1-479); details: protein: recombinant; tags: N-terminal GST; dsDNA, one strand shown
# T4 sequence: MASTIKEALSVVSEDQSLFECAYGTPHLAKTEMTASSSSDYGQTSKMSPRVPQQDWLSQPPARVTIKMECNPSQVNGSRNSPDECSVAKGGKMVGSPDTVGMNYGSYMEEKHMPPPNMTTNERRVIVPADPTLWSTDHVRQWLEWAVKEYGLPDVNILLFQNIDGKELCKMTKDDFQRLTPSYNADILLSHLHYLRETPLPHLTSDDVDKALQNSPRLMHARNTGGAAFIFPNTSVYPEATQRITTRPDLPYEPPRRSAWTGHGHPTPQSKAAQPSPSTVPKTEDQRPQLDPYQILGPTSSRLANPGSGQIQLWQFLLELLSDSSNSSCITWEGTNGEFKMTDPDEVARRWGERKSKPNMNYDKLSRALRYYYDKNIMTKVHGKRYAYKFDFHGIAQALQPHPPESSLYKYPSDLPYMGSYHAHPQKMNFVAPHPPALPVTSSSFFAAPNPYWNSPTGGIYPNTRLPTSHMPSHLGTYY
# Method in brief: as §1
# ELF1 = ELF1 (Homo sapiens, UniProt P32519 1-619); details: protein: recombinant; tags: N-terminal GST; dsDNA, one strand shown
# Method in brief: as §1
# EHF = target: T5, EHF (Homo sapiens, UniProt Q9NZC4 1-300); details: protein: recombinant; tags: N-terminal GST; dsDNA, one strand shown
# T5 sequence: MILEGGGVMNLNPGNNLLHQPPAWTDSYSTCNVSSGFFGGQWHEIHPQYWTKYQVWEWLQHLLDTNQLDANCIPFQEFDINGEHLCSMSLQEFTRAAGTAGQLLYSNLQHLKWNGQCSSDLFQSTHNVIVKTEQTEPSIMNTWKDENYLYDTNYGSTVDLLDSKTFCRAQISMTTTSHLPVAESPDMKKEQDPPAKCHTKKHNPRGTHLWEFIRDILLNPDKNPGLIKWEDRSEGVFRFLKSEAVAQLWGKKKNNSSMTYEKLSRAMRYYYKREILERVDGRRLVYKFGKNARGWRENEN
# Method in brief: as §1
# SPI1 = SPI1 (Homo sapiens, UniProt P17947 1-270); details: protein: recombinant; tags: N-terminal GST; dsDNA, one strand shown
# Method in brief: as §1
# SPIB = SPIB (Homo sapiens, UniProt Q01892 1-262); details: protein: recombinant; tags: N-terminal GST; dsDNA, one strand shown
# Method in brief: as §1
# ELK3 = target: T6, ELK3 (Homo sapiens, UniProt P41970 1-407); details: protein: recombinant; tags: N-terminal GST; dsDNA, one strand shown
# T6 sequence: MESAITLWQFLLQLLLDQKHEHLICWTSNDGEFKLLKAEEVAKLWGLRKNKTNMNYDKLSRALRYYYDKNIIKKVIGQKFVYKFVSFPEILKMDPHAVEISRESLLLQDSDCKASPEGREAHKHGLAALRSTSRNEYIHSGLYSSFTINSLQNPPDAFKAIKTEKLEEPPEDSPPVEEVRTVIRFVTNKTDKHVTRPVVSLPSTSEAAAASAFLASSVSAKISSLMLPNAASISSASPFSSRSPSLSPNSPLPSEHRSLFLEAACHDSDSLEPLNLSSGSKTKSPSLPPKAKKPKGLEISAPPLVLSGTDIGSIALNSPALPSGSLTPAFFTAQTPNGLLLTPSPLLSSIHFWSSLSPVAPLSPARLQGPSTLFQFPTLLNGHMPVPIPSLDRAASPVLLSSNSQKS
# Method in brief: as §1
# FEV = target: T7, FEV (Homo sapiens, UniProt Q99581 1-238); details: protein: recombinant; tags: N-terminal GST; dsDNA, one strand shown
# T7 sequence: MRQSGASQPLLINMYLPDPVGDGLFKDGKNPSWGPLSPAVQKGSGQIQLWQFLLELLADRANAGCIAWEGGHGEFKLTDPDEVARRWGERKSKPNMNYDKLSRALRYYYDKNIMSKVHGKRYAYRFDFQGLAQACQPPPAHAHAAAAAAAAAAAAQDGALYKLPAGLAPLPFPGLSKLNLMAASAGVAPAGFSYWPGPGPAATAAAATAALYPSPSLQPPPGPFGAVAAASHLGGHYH
# Method in brief: as §1
# ETV5 = ETV5 (Homo sapiens, UniProt P41161 1-510); details: protein: recombinant; tags: N-terminal GST; dsDNA, one strand shown
# Method in brief: as §1
# HSF1 = HSF1 (Homo sapiens, UniProt Q00613 1-529); details: protein: recombinant; tags: N-terminal GST; chain copies: 3; dsDNA, one strand shown
# Method in brief: as §1
# SPIC = target: T8, SPIC (Homo sapiens, UniProt Q8N5J4 1-248); details: protein: recombinant; tags: N-terminal GST; dsDNA, one strand shown
# T8 sequence: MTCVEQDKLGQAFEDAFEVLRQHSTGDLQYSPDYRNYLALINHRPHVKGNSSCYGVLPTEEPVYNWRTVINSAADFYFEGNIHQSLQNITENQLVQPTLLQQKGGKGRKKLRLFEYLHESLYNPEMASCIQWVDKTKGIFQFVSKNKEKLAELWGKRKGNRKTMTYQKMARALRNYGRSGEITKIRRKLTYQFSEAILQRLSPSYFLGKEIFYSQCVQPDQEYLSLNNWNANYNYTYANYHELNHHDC
# Method in brief: as §1
# ELF4 = ELF4 (Homo sapiens, UniProt Q99607 1-663); details: protein: recombinant; tags: N-terminal GST; dsDNA, one strand shown
# Method in brief: as §1
# ELK4 = target: T9, ELK4 (Homo sapiens, UniProt P28324-2 1-405); details: protein: recombinant; tags: N-terminal GST; dsDNA, one strand shown
# T9 sequence: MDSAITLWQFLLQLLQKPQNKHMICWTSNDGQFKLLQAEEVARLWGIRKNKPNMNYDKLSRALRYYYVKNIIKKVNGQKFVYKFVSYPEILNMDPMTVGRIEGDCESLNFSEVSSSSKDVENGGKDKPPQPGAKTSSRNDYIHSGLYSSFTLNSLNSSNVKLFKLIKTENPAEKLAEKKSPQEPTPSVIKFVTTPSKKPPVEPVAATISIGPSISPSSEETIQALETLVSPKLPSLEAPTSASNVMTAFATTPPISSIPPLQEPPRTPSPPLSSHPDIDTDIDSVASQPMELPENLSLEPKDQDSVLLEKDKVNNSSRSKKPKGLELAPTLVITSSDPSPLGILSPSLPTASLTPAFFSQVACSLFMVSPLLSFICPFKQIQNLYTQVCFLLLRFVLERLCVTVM
# Method in brief: as §1
# ETV2 = target: T10, ETV2 (Homo sapiens, UniProt O00321 1-342); details: protein: recombinant; tags: N-terminal GST; dsDNA, one strand shown
# T10 sequence: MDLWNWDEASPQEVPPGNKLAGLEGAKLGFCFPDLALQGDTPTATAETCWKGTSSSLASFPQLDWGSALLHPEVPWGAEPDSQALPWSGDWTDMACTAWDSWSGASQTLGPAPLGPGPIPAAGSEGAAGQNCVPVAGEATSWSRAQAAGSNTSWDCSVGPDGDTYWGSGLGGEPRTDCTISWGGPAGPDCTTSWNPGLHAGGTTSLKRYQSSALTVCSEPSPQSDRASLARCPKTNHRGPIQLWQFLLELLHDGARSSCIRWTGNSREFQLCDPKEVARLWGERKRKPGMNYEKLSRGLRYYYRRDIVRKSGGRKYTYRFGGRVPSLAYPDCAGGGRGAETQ
# Method in brief: as §1
# ELF3 = target: T11, ELF3 (Homo sapiens, UniProt P78545 1-371); details: protein: recombinant; tags: N-terminal GST; dsDNA, one strand shown
# T11 sequence: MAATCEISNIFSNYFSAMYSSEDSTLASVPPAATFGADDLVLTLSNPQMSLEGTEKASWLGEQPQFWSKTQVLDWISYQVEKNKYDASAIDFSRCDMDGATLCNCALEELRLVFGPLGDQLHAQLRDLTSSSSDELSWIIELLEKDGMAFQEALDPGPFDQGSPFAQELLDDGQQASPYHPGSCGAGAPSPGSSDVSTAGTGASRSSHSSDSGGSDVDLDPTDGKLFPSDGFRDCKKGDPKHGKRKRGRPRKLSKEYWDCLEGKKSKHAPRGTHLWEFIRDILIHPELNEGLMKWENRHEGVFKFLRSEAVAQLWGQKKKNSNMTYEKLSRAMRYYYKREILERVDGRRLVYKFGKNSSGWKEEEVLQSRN
# Method in brief: as §1
# CRX = CRX (Homo sapiens, UniProt O43186 1-299); details: protein: recombinant; tags: N-terminal GST; dsDNA, one strand shown
# Method in brief: as §1
# ETV1 = ETV1 (Homo sapiens, UniProt P50549 1-477); details: protein: recombinant; tags: N-terminal GST; dsDNA, one strand shown
# Method in brief: as §1
# Sequence of ETV1 (P50549 whole entry): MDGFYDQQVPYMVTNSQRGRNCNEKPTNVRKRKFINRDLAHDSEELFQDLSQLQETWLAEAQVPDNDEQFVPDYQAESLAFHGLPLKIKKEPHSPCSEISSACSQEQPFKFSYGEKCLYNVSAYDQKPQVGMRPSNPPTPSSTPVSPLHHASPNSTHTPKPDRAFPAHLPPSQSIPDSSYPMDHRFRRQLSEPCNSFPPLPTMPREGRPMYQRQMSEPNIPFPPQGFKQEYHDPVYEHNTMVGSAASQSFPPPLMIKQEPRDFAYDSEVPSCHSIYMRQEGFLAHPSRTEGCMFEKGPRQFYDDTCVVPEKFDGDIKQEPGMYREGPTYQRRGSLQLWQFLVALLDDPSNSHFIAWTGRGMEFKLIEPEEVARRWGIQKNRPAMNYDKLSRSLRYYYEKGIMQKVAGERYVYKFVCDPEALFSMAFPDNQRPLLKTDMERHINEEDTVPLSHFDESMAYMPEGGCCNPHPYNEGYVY
# Sequence of ELF1 (P32519 whole entry): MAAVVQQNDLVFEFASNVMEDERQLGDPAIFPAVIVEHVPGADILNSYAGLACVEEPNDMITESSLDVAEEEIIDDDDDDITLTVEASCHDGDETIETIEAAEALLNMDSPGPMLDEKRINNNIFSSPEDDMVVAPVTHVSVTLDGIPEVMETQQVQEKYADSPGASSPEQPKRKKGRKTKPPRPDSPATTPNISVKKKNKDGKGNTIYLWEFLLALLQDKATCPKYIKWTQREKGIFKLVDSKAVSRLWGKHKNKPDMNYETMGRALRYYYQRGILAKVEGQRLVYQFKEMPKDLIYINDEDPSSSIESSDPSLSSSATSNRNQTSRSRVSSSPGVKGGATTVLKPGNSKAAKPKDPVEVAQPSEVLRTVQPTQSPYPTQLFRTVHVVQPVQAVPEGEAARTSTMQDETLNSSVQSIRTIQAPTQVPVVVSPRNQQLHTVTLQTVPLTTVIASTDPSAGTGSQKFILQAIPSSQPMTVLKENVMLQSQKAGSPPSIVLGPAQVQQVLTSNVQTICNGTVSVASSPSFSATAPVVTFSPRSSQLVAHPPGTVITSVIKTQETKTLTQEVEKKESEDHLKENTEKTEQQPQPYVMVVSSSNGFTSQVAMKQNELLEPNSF
# Sequence of ETV5 (P41161 whole entry): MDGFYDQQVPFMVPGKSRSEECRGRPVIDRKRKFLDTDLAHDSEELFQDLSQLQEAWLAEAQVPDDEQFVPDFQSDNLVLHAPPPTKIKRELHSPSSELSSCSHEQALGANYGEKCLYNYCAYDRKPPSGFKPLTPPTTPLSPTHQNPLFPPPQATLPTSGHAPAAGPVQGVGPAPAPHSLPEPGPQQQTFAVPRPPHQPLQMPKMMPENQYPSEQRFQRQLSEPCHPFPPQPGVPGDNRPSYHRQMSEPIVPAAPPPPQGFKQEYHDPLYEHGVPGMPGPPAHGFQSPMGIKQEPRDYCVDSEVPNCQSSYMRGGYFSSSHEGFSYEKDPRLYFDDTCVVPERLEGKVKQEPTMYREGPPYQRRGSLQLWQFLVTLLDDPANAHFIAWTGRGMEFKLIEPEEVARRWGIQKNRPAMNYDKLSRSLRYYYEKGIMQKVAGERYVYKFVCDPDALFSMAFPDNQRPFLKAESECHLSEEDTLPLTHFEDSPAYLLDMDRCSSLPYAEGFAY
# Sequence of ELF4 (Q99607 whole entry): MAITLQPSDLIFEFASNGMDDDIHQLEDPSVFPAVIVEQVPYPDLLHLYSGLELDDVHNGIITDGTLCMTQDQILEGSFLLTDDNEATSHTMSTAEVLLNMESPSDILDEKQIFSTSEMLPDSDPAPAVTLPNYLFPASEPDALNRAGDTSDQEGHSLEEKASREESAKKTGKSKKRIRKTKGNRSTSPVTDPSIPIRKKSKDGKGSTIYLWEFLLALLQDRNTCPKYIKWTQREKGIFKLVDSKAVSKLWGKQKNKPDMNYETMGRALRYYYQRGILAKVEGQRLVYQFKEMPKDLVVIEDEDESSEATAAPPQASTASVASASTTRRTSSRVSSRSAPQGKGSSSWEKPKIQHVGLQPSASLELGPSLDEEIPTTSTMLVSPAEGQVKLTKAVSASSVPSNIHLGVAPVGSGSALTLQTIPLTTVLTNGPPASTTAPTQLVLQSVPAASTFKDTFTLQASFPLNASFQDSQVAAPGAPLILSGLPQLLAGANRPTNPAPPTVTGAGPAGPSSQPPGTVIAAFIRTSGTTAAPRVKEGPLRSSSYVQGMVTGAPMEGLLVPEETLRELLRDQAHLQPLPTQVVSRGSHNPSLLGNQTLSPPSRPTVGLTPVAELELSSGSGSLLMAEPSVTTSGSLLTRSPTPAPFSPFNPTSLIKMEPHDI
# Sequence of HSF1 (Q00613 whole entry): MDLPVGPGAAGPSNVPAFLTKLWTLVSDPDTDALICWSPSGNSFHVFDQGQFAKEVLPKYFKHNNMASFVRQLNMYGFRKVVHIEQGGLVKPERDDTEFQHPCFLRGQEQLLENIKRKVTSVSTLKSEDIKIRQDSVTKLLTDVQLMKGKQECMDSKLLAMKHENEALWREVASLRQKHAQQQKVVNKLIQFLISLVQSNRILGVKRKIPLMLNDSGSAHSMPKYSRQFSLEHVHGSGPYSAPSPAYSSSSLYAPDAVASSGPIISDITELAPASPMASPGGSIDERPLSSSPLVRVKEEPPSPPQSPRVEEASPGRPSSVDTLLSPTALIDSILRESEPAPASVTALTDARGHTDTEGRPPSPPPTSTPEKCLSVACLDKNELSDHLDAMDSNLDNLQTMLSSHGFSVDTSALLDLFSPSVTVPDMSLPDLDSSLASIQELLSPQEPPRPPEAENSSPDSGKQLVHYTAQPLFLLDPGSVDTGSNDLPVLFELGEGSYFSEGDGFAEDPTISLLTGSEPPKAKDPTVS
# Sequence of CRX (O43186 whole entry): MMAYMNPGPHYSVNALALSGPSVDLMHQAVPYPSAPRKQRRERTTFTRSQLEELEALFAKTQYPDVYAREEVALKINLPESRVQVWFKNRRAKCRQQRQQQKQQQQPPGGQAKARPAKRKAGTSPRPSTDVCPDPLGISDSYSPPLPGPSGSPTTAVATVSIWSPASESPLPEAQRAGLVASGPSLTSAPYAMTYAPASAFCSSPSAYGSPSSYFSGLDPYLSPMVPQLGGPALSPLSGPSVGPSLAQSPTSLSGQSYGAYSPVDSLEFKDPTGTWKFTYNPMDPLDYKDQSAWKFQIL
# Sequence of SPIB (Q01892 whole entry): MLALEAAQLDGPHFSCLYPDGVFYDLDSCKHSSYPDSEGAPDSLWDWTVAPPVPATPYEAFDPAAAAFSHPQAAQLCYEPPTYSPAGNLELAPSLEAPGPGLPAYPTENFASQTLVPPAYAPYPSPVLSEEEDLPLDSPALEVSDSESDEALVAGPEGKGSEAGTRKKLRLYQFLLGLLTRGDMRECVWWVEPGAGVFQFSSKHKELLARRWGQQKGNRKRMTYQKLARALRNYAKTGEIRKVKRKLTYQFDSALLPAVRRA
sequence,measurement,setting,value
AATGGC,binding signal,FLI1,"1.32 fold enrichment (6-mer frequency, TF over GST control)"
same,binding signal,ELK1,"1.33 fold enrichment (6-mer frequency, TF over GST control)"
same,binding signal,GABPA,"1.37 fold enrichment (6-mer frequency, TF over GST control)"
same,binding signal,ERG,"1.43 fold enrichment (6-mer frequency, TF over GST control)"
same,binding signal,ELF1,"1.39 fold enrichment (6-mer frequency, TF over GST control)"
same,binding signal,EHF,"1.5 fold enrichment (6-mer frequency, TF over GST control)"
same,binding signal,SPI1,"1.39 fold enrichment (6-mer frequency, TF over GST control)"
same,binding signal,SPIB,"1.37 fold enrichment (6-mer frequency, TF over GST control)"
same,binding signal,ELK3,"1.26 fold enrichment (6-mer frequency, TF over GST control)"
same,binding signal,FEV,"1.52 fold enrichment (6-mer frequency, TF over GST control)"
same,binding signal,ETV5,"1.42 fold enrichment (6-mer frequency, TF over GST control)"
same,binding signal,HSF1,"1.28 fold enrichment (6-mer frequency, TF over GST control)"
same,binding signal,SPIC,"1.61 fold enrichment (6-mer frequency, TF over GST control)"
same,binding signal,ELF4,"1.29 fold enrichment (6-mer frequency, TF over GST control)"
same,binding signal,ELK4,"1.52 fold enrichment (6-mer frequency, TF over GST control)"
same,binding signal,ETV2,"1.26 fold enrichment (6-mer frequency, TF over GST control)"
same,binding signal,ELF3,"1.55 fold enrichment (6-mer frequency, TF over GST control)"
same,binding signal,CRX,"1.26 fold enrichment (6-mer frequency, TF over GST control)"
same,binding signal,ETV1,"1.44 fold enrichment (6-mer frequency, TF over GST control)"

# From paper PMC7862700, “An all-to-all approach to the identification of sequence-specific readers for epigenetic DNA modifications on cytosine”
